{"source": "PubChem BioAssay (NCI)", "note": "This is part of a sample that, as a whole, favours compounds with a hit. Of some 79,000 tested, about 15% had one in any assay. Values without a mark were called inactive. The source made the active and inactive calls. Cut-off read from the data, not from the text of the source: active = growth inhibition above about 70%; inactive = the rest."}
{"assay": "NCI Yeast Anticancer Drug Screen. Data for the rad50 strain (AID 155);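 note: 0% = growth of vehicle-only cultures of the same strain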", "conditions": "S. cerevisiae rad50 strain growth inhibition; at 5.0 µM (retest, dose inferred, filed as 0.5); active compounds read high", "method_in_brief": "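DNA repair mutant yeast, compound exposure, growth read-out; inhibition is taken relative to vehicle.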"}
{"molecule": "Clc1ccc(OCC(Cn2ccnc2)c2ccc(Cl)cc2)cc1", "note": "(stereo not given)", "growth inhibition": "74% (active)"}
{"molecule": "CC(C)C(CC(C)(C)C)OC(=O)Nc1cccc2ccccc12", "note": "(stereo not given)", "growth inhibition": "0%"}
{"molecule": "CC(=O)OC[C@@]1(C)[C@@H]2CC[C@]3(C)[C@H](C(=O)C=C4[C@@H]5CC(C)(C)CC[C@]5(C(=O)O)CC[C@]43C)[C@@]2(C)CC[C@@H]1OC(C)=O", "growth inhibition": "23%"}
{"molecule": "CCOC(=O)C[n+]1c(C)sc2ccccc21", "growth inhibition": "-4%"}
{"molecule": "O=[N+]([O-])c1ccc(/C=N/O)s1", "growth inhibition": "-11%"}
{"molecule": "C=C(C)COc1ccccc1C(OCC)OCC", "growth inhibition": "1%"}
{"molecule": "CCCCCCCCCCCCCC1OC(=O)C(C)=C1C(=O)O", "note": "(stereo not given)", "growth inhibition": "-10%"}
{"molecule": "CC(C)C(Sc1nc(-c2ccccc2)c(-c2ccccc2)[nH]1)c1n[nH]c(=S)n1-c1ccccc1", "note": "(stereo not given)", "growth inhibition": "-1%"}
{"molecule": "Cc1ccc(-c2c(C#N)c(S)n(NS(=O)(=O)c3ccccc3)c(=O)c2C#N)cc1", "growth inhibition": "28%"}
{"molecule": "O=C(c1ccccc1)c1ccc2c(c1Cl)C(=O)c1ccccc1C2=O", "growth inhibition": "-6%"}
{"molecule": "COc1cccc(C2c3cc4c(cc3OC(O)C2C)OCO4)c1O", "note": "(stereo not given)", "growth inhibition": "-10%"}
{"molecule": "CCC[N+]1=C(/C=C/c2ccc3cccnc3c2O)C(C)(C)c2ccccc21", "growth inhibition": "0%"}
{"molecule": "O=C(/C=C/c1ccccc1Cl)c1ccc(F)cc1", "growth inhibition": "7%"}
{"molecule": "CCN(CC)C(=S)N=Nc1c(O)[nH]c2ccccc12", "growth inhibition": "80% (active)"}
{"molecule": "C[CH2][Sn]([CH2]C)([O]C(=O)c1ccccc1OC)[O][Sn]([CH2]C)([CH2]C)[O]C(=O)c1ccccc1OC", "growth inhibition": "36%"}
